# Entries with a potency or affinity are not part of this list. Calls of active or inactive are those of the source.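 How the source made its calls: active means compounds lowering Shn3 expression whose fitted half-maximal concentration is at most twice the top valid dose; inconclusive means flat partial decrease or an invalid curve fit; inactive means the rest.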
# Assay: reduction of endogenous Shn3 mRNA, dose response, qPCR, Clone20 cells, cherry-pick (AID 743415)
row,Structure (SMILES),outcome
1,Cn1nc(CC(=O)Nc2ccc3c(c2)OCCO3)c2ccccc2c1=O,inactive
2,CC(C)CCOc1cccc(OCC(=O)Nc2ccncc2)c1,inactive
3,CC(C)c1nc(SCC(=O)Nc2cccc(C(F)(F)F)c2)c2c(=O)n(C)c(=O)n(C)c2n1,inactive
4,Cc1ccnc(SCC(=O)Nc2sc3c(c2C#N)CCCC3)n1,inactive
5,Cn1c(=O)c2c(nc(NCc3ccco3)n2CCc2ccccc2)n(C)c1=O,inactive
6,COc1ccccc1NC(=O)Cn1cc(C(=O)C2CC2)c2ccccc21,inactive
7,Cc1ccccc1OCCOC(=O)c1cc(S(=O)(=O)N2CCCCC2)ccc1N1CCOCC1,inactive
8,Cc1ccc2nc(NC(=O)C3CCN(S(=O)(=O)c4ccc5c(c4)oc(=O)n5C)CC3)sc2c1,inactive
9,Cc1nc2scc(C)n2c(=O)c1S(=O)(=O)Nc1ccc(N2CCOCC2)c(Cl)c1,inactive
10,COc1ccc(C(=O)Nc2nc3ccccc3s2)c(OC)c1,inactive
11,Cc1cccc(-c2noc(CN(C(=O)C(c3ccccc3)c3ccccc3)C(C)C)n2)c1,inactive
12,Cc1nc2ccccc2cc1OCc1ccc(F)cc1,inactive
13,Cc1cccc(NS(=O)(=O)c2ccc(C3CCCCC3)cc2)c1,inactive
14,COc1cccc(-n2c(C)nc3c(cnn3-c3ccc(Cl)cc3)c2=O)c1,inactive
15,Cc1nc(NC(C)c2ccccc2)c2oc3ccccc3c2n1 (stereo unspecified),inactive
16,c1ccc(-c2noc(-c3ccc4ccccc4c3)n2)nc1,inactive
17,CCOc1ccc(N(C)S(=O)(=O)c2cc(-c3cc(C)no3)ccc2C(C)C)cc1,inactive
18,CCOc1cc(CNCCc2ccc(S(N)(=O)=O)cc2)ccc1OCc1ccccc1,inactive

row,Structure (SMILES),outcome
1,Cc1ccc(-c2nc3ncccc3o2)cc1NC(=O)c1sc2ccccc2c1Cl,inactive
2,COCCNc1nc(NCc2ccc(C(C)C)cc2)c2sccc2n1,inactive
3,COc1ccc(NS(=O)(=O)c2ccc(OC)c(N(C)S(=O)(=O)c3ccc(Cl)cc3)c2)cc1,inactive
4,CCN(CC)S(=O)(=O)c1ccc(S(=O)(=O)Nc2c(C)nn(C)c2C)cc1,inactive
5,CCOC(=O)N1CCN(c2ccc(S(=O)(=O)N(Cc3ccccc3)Cc3ccccc3)cn2)CC1,inactive
6,Cc1ccc2c(c1)nnn2C1CCN(S(=O)(=O)c2ccc(C(=O)N3C(C)CCCC3C)cc2)CC1 (stereo unspecified),inactive
7,CCN(CC)c1ccc(NC(=O)CN2C(=O)CSc3ncccc32)c(C)c1,inactive
8,CC1Cc2cc(S(=O)(=O)N3CCN(c4ccc(Cl)cc4)CC3)ccc2N1C(=O)C1CC1 (stereo unspecified),inactive
9,CCn1cc(CN(C)S(=O)(=O)c2ccc3ccccc3c2)c(C)n1,inactive
10,COc1ccccc1NS(=O)(=O)c1cc(NC(=O)c2ccc(Cl)nc2)ccc1Cl,inactive
11,O=C(CSc1c2c(nc3ccc(Cl)cc13)CCCC2)NCc1ccco1,inactive
12,CN(c1ccccc1)S(=O)(=O)c1cccc(NC(=O)CSc2nncs2)c1,inactive
13,O=C(CSc1nnc(-c2cccnc2)s1)Nc1ccnc2ccccc12,inactive
14,Cc1ccc(NC(=O)c2ccc(Cl)c(N3C(=O)C=CC3=O)c2)cc1,inactive
15,CCCOC(=O)c1ccc(OCC(O)Cn2c(C)nc3ccccc32)cc1 (stereo unspecified),inactive
16,CCCCOCCCNc1ncnc2c1[nH]c1ccccc12,inactive
17,Cc1ccc(-c2csc(N3CCC(NS(=O)(=O)c4ccc5c(c4)OCCO5)CC3)n2)cc1,inactive
18,CN(CC(=O)Nc1ccccc1Cl)C(=O)c1cccc(S(=O)(=O)N2CCN(c3ccccc3)CC2)c1,inactive

# Reference: PubChem BioAssay AID743415 (Broad Institute, 2014)
